Source: PubChem BioAssay
Records with an inconclusive call do not appear. Active and inactive are the calls of the source.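 Rule for the calls, unless noted: active = normalized viability below 100% at a tested concentration; inactive = the rest.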

What was measured:
[1] = Wnt pathway potentiators raising nuclear beta-catenin – imaging, WNT3A-conditioned medium, mouse C2C12, NPC library, primary screen (AID 1117326; in the data active = nuclear beta-catenin stimulation mostly above about 4.2%, no sharp cut-off; inactive = mostly below about 10%); details: stronger effect = higher value
[2] = stimulators of insulin release from INS-1E, primary screen, cell-based, 5 mM glucose, NPC library (AID 1117329;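 active = compound raises insulin release from rat beta cells at 5 mM glucose, no numeric limit stated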); details: rat INS-1E insulin secretion, at 10 µM, stronger effect = higher value
[3] = growth inhibition of GSK3B-pretreated HCT116 cells – cell-based, CellTiter-Glo, 0.2 to 20 µM (AID 1117336;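 active = compounds lowering colon cancer cell viability after pretreatment blocking the GSK3B kinase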); details: HCT116 viability after GSK3B inhibitor, at 20 µM, stronger effect = higher value
[4] = inhibition of endothelial tube formation, primary screen, imaging, VEGF stimulated, CD31 staining, tube area, NPC library (AID 1117340;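 active = compound that reduces growth-factor-driven endothelial tube area in a mixed cell culture, no cutoff stated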); details: VEGF-stimulated ADSC/ECFC co-culture, at 10 µM, stronger effect = higher value
[5] = GLP1 release stimulators, primary, NCI-H716, NPC library (AID 1117341;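 active = compound raises GLP1 secretion from the human gut endocrine cells, with no numeric limit stated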); details: NCI-H716 cells, at 10 µM, stronger effect = higher value
[6] = HCT116 colon cancer cell growth inhibition, primary screen, CellTiter-Glo luminescence, NPC library (AID 1117342;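 active = compounds that lower survival of HCT116 colon cancer cells in the luminescence readout, no numeric limit stated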); details: at 20 µM (top of the series)
[7] = reduced SW480 viability measured with CellTiter-Glo, NPC library, primary (AID 1117343;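 active = compounds that lower viability of the colon cancer cells in the luminescence readout, with no numeric limit stated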); details: CellTiter-Glo luminescence; at 20 µM (top of the series) unless noted
[8] = NPC library primary testing for decreased DLD-1 cell viability via CellTiter-Glo (AID 1117346;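 active = compounds that lower survival of DLD-1 colon cancer cells in the luminescence readout, no cutoff given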); details: DLD-1 viability, CellTiter-Glo luminescence; at 20 µM (top of the series)
[9] = test system: Aerobactin synthetase IucA (Klebsiella pneumoniae); assay: inhibition of K. pneumoniae IucA enzyme – biochemical, Tocris library, absorbance (AID 1345561; call rule not given here;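 note: 100% = enzyme without compound and 0% = no enzyme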); details: purified IucA enzyme assay, absorbance (OD) read-out; stronger effect = lower value;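 tested at 8 µM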
[10] = viability loss with induced miR-34 in A549 – imaging, A549 dox-inducible miR-34, nuclei and caspase counts, primary screen (AID 1347080;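 active = compounds whose cell count with miR-34 switched on is under 0.7 times the count with it off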); details: A549 miR-34 inducible, Hoechst nuclei count, 48 h
[11] = galactose survival enhancers in mitochondrial complex I cybrids – cell-based, galactose medium, ATP luminescence, primary screen (AID 1645843;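 active = z-score of at least 1.8 in each of two replicates, scored against plate mean and spread of sample wells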;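 note: positive z means more ATP and so rescue of galactose-driven cybrid death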); details: complex I mutant cybrid cells, 72 h, stronger effect = higher value
[12] = viability loss in pontine glioma line – cell-based, SU-DIPG-XVII, MIPE5.0, CellTiter-Glo, qHTS, dose response (AID 1347060; cut-off not given, nearly all actives have AC50 up to about 26 µM;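 note: cells exposed to compound for 48 hours before viability readout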); details: CellTiter-Glo ATP luminescence
[13] = viability loss in pontine glioma line – cell-based, SU-DIPG-XIII, MIPE4.0, CellTiter-Glo, qHTS, dose response (AID 1347061; cut-off not given, nearly all actives have AC50 up to about 37 µM;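 note: cells exposed to compound for 48 hours before readout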); details: CellTiter-Glo ATP luminescence
[14] = viability loss in pontine glioma line – cell-based, SU-DIPG-IV, MIPE4.0, CellTiter-Glo, qHTS, dose response (AID 1347063; cut-off not given, nearly all actives have AC50 up to about 30 µM;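 note: compound exposure lasted 48 hours before the viability readout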); details: CellTiter-Glo ATP luminescence
[15] = drug combination growth inhibition, ovarian cancer – cell-based, oncology-focused library, rucaparib conditional, profiling panel (AID 1508598); details: patient-derived ovarian cancer cells, CellTiter-Glo viability, 144 h, stronger effect = lower value
[16] = growth inhibition of DIPG cells – cell-based, MIPE5.0 library, qHTS (AID 1347068; cut-off not given, nearly all actives have IC50 up to about 30 µM;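 note: cells exposed to compound for 48 hours before viability readout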); details: SU-DIPG-XXV viability
[17] = MELAS cybrid and Rieske KO viability enhancers – cell-based, MELAS cybrids, Rieske KO mouse fibroblasts, CellTiter-Glo, primary screen (AID 1508586;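 active = mean z-score across replicates of 1.96 or higher in either the MELAS or the Rieske mutant cell line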;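 note: z relative to plate mean and SD of compound and empty wells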); details: low glucose
[18] = stronger effect = lower value, cell number ratio, induced over uninduced
[19] = measured here: relative caspase fold change +Dox/-Dox
[20] = measured here: total cells with miR-34 induction, stronger effect = lower value
[21] = measured here: total cells without miR-34 induction

CC[N+](CC)(CCNC(=O)C(=O)NCC[N+](CC)(CC)Cc1ccccc1Cl)Cc1ccccc1Cl
1.05: fold change [10, 19]
8990: cell count [10, 20]
9570: cell count [10, 21]
3.3%: nuclear beta-catenin stimulation ([1]; stimulation, at 2 µM)
inactive: nuclear beta-catenin stimulation ([1]; at 10 µM) 0.3% | insulin secretion stimulation [2] 0.9% | viability decrease [3] -14.5% | tube area decrease [4] -8.9% | GLP1 secretion stimulation [5] 2.4% | inhibition of viability [6] 2.83% | viability decrease (inhibition) [7] 6.4% | viability decrease (inhibition) [8] -9.9% | remaining activity [9] 122% | fold change [10, 18] 0.939 | z-score [11] 0.25

CCN(CC)CCNC(=O)c1c(C)[nH]c(/C=C2\C(=O)Nc3ccc(F)cc32)c1C
inactive: nuclear beta-catenin stimulation ([1]; at 10 µM) 0.3% | GLP1 secretion stimulation [5] 18.2% | fold change [10, 18] 0.916 | viability ([15]; at 0.000305 µM, OCI-C5x cells, with rucaparib 10 µM, 100% = cells with rucaparib alone) 110% | viability ([15]; at 0.000305 µM, OCI-C5x cells, without rucaparib) 107% | viability ([15]; at 0.00122 µM, OCI-C5x cells, with rucaparib 10 µM, 100% = cells with rucaparib alone) 114% | viability ([15]; at 0.00122 µM, OCI-C5x cells, without rucaparib) 102% | viability ([15]; at 0.00488 µM, OCI-C5x cells, with rucaparib 10 µM, 100% = cells with rucaparib alone) 113% | viability ([15]; at 0.00488 µM, OCI-C5x cells, without rucaparib) 108% | viability ([15]; at 0.0195 µM, OCI-C5x cells, with rucaparib 10 µM, 100% = cells with rucaparib alone) 115% | viability ([15]; at 0.0781 µM, OCI-C5x cells, with rucaparib 10 µM, 100% = cells with rucaparib alone) 118% | viability ([15]; at 0.0781 µM, OCI-C5x cells, without rucaparib) 111% | viability ([15]; at 0.313 µM, OCI-C5x cells, with rucaparib 10 µM, 100% = cells with rucaparib alone) 123% | viability ([15]; at 0.313 µM, OCI-C5x cells, without rucaparib) 113% | viability ([15]; at 1.25 µM, OCI-C5x cells, with rucaparib 10 µM, 100% = cells with rucaparib alone) 126% | viability ([15]; at 1.25 µM, OCI-C5x cells, without rucaparib) 117% | viability ([15]; at 1.25 µM, OCI-P5x cells, without rucaparib) 104% | z-score [11] -1
active: insulin secretion stimulation [2] 47.3% | viability decrease [3] 108% | tube area decrease [4] 103% | inhibition of viability [6] 110% | viability decrease (inhibition) [7] 127% | viability decrease (inhibition) [8] 93.4% | AC50 [12] 7.42 µM | AC50 [13] 38.2 µM | AC50 [14] 9.59 µM | viability ([15]; at 0.000305 µM, OCI-P5x cells, with rucaparib 20 µM, 100% = cells with rucaparib alone) 84% | viability ([15]; at 0.000305 µM, OCI-P5x cells, without rucaparib) 93.8% | viability ([15]; at 0.00122 µM, OCI-P5x cells, with rucaparib 20 µM, 100% = cells with rucaparib alone) 98.6% | viability ([15]; at 0.00122 µM, OCI-P5x cells, without rucaparib) 88.3% | viability ([15]; at 0.00488 µM, OCI-P5x cells, with rucaparib 20 µM, 100% = cells with rucaparib alone) 96.3% | viability ([15]; at 0.00488 µM, OCI-P5x cells, without rucaparib) 97.4% | viability ([15]; at 0.0195 µM, OCI-C5x cells, without rucaparib) 99.1% | viability ([15]; at 0.0195 µM, OCI-P5x cells, with rucaparib 20 µM, 100% = cells with rucaparib alone) 98.7% | viability ([15]; at 0.0195 µM, OCI-P5x cells, without rucaparib) 95.9% | viability ([15]; at 0.0781 µM, OCI-P5x cells, with rucaparib 20 µM, 100% = cells with rucaparib alone) 95% | viability ([15]; at 0.0781 µM, OCI-P5x cells, without rucaparib) 99.9% | viability ([15]; at 0.313 µM, OCI-P5x cells, with rucaparib 20 µM, 100% = cells with rucaparib alone) 93.2% | viability ([15]; at 0.313 µM, OCI-P5x cells, without rucaparib) 99.5% | viability ([15]; at 1.25 µM, OCI-P5x cells, with rucaparib 20 µM, 100% = cells with rucaparib alone) 89.1% | viability ([15]; at 5 µM, OCI-C5x cells, with rucaparib 10 µM, 100% = cells with rucaparib alone) 60.6% | viability ([15]; at 5 µM, OCI-C5x cells, without rucaparib) 21.7% | viability ([15]; at 5 µM, OCI-P5x cells, with rucaparib 20 µM, 100% = cells with rucaparib alone) 1.9% | viability ([15]; at 5 µM, OCI-P5x cells, without rucaparib) 12.8%
-2%: nuclear beta-catenin stimulation ([1]; stimulation, at 2 µM)
715: cell count [10, 20]
780: cell count [10, 21]
1.17: fold change [10, 19]

C[C@@H](NCCCc1cccc(C(F)(F)F)c1)c1cccc2ccccc12
inactive: nuclear beta-catenin stimulation ([1]; at 10 µM) 35.9% | insulin secretion stimulation [2] 0.2% | outcome [13] | outcome [14] | fold change [10, 18] 0.971 | z-score ([17]; MELAS cybrid survival, CellTiter-Glo 48 h, stronger effect = higher value) -0.442
active: viability decrease [3] 101% | tube area decrease [4] 99.6% | GLP1 secretion stimulation [5] 20.5% | inhibition of viability [6] 102% | viability decrease (inhibition) [7] 123% | viability decrease (inhibition) [8] 104% | AC50 [12] 16.6 µM | IC50 [16] 20.9 µM
5970: cell count [10, 20]
0.761: fold change [10, 19]
6150: cell count [10, 21]
0.442: z-score ([17]; Rieske KO mouse fibroblast survival, CellTiter-Glo 72 h)
-0.4%: nuclear beta-catenin stimulation ([1]; stimulation, at 2 µM)
